High-throughput results deposited in PubChem by The Scripps Research Institute Molecular Screening Center.
Fam108B inh – counter-screen for RBBP9 inhibitors: inhibitors of mouse Fam108B; recombinant Fam108B, FP-Rh probe fluorescence polarization; 0.33% of 300,000 active; inhibition, % at 9.51 µM;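 active = inhibition above the screen mean inhibition plus 3 SD, computed separately per campaign, cut at about 18% in these data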;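 also: inhibitors lower polarization as less probe binds the enzyme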
GSTO1 counter – blocks human GSTO1 in RBBP9 counter-screen | recombinant GSTO1, activity-based probe fluorescence polarization | inhibition, % at 5.96 µM | 1.1% of 300,000 active | AID 1974;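 active = inhibition above the campaign mean inhibition plus 3 SD, cut at about 35% in these data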
PME-1 inh – PME-1 (human) inhibition. Q9Y570. recombinant PME-1, FP-Rh probe fluorescence polarization. inhibition, % at 5.9 µM. 0.53% of 320,000 active. AID 2130;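 active = inhibition above the campaign mean of all compounds plus 3 SD, cut at about 26% in these data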;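 also: competitive labeling of PME-1 active site by serine hydrolase directed probe; inhibitors block probe labeling so polarization falls and inhibition rises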
PAD4 inh – blocks human protein arginine deiminase 4. Q9UM07. recombinant PAD4, RCA probe fluorescence polarization. inhibition, % at 6.36 µM. 0.41% of 330,000 active;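 active = percent inhibition above a cutoff equal to the mean of all tested compounds plus 3 SD, cut at about 15% in these data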
Target sequence (Q9UM07 whole entry, looked up): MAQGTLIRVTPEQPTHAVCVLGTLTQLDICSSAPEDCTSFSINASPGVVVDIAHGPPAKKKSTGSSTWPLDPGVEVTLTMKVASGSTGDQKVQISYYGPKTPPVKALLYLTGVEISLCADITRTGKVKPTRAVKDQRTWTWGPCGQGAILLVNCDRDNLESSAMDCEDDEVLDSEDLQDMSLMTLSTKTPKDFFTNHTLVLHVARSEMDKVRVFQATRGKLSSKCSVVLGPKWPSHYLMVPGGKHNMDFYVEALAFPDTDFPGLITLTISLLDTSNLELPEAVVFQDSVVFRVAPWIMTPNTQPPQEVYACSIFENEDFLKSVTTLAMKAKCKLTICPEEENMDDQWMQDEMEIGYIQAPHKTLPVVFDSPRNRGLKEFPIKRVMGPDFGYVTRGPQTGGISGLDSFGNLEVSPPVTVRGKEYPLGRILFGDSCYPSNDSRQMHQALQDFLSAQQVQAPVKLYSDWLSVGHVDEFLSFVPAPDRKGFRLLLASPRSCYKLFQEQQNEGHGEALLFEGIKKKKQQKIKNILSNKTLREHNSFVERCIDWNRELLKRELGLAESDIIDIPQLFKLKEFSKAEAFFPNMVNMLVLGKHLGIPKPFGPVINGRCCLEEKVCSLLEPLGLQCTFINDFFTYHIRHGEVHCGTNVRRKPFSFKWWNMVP
pPAFAH FP inh – inhibitors of human plasma PAF acetylhydrolase (pPAFAH); Q13093; recombinant pPAFAH, FP-rhodamine probe fluorescence polarization; inhibition, % at 3.39 µM; 1.5% of 330,000 active; AID 463082;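 active = inhibition above the mean inhibition across the screen plus 3 SD, cut at about 25% in these data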;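 also: inhibitors block binding of the rhodamine activity-based probe so polarization drops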
PAD4 confirm – PAD4 (human) inhibition, confirmed | shares compounds with PAD4 inh | recombinant PAD4, RCA probe fluorescence polarization | inhibition, % at 6.36 µM | 28% of 1,200 active | AID 488796;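 active = mean inhibition across replicates above the hit cutoff set by the earlier primary screen, cut at about 15% in these data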;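 also: inhibitors block active-site labeling by the probe so polarization falls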
Hits are given with their value. Most compounds without a hit are left out; they make up all but 2.3% or so of the library.

`COc1ccc(N(CC(=O)Nc2ccccc2F)S(=O)(=O)c2ccc(OC)c(OC)c2)cc1` gave Fam108B inh inactive, GSTO1 counter inactive, PME-1 inh inactive, PAD4 inh inactive and pPAFAH FP inh inactive.
Screening O=C1c2c(O)ccc(O)c2C(=O)c2c(NCCNCCO)ccc(NCCNCCO)c21 returned Fam108B inh inactive, GSTO1 counter inactive, PME-1 inh inactive, PAD4 inh inactive and pPAFAH FP inh inactive.
For Cc1ncc(N=Nc2ccc(F)cc2)c(-c2ccc(Cl)cc2)n1 the results were Fam108B inh inactive, GSTO1 counter inactive, PME-1 inh inactive, PAD4 inh 18, pPAFAH FP inh inactive and PAD4 confirm inactive.
Screening COc1ccc(OC)c2c1C(=O)c1ccccc1C2=O returned Fam108B inh inactive, GSTO1 counter inactive, PME-1 inh 28, PAD4 inh 41, pPAFAH FP inh inactive and PAD4 confirm 38.
Screening O=C(O)c1ccc2c3c(ncnc13)-c1ccccc1C2=O returned Fam108B inh inactive, GSTO1 counter inactive, PME-1 inh inactive, PAD4 inh 85, pPAFAH FP inh inactive and PAD4 confirm 68.
COc1cc(Br)c(/C=C/c2ccc3cccc(O)c3n2)cc1OC was read as Fam108B inh inactive, GSTO1 counter inactive, PME-1 inh inactive, PAD4 inh inactive and pPAFAH FP inh inactive.
Screening COCCNC(=O)C(c1ccc(C)o1)N(C(=O)C(=O)NC1CCCCC1)c1ccc(F)cc1 (stereo unspecified) returned Fam108B inh inactive, GSTO1 counter inactive, PME-1 inh inactive, PAD4 inh inactive and pPAFAH FP inh inactive.
Screening COC(=O)Nc1ccc(SCC(=O)c2cccc([N+](=O)[O-])c2)cc1 returned Fam108B inh inactive, GSTO1 counter inactive, PME-1 inh inactive, PAD4 inh 25.8, pPAFAH FP inh inactive and PAD4 confirm 18.8.
`Cc1nonc1C(=O)N/N=C/c1ccccc1` gave Fam108B inh inactive, GSTO1 counter inactive, PME-1 inh inactive, PAD4 inh inactive and pPAFAH FP inh inactive.
`CC(=O)Nc1ccc(NC(=O)C(C)OC(=O)C2CCN(S(=O)(=O)c3cccs3)CC2)cc1` (stereo unspecified) gave Fam108B inh inactive, GSTO1 counter inactive, PME-1 inh inactive, PAD4 inh inactive and pPAFAH FP inh inactive.
For CCOC(=O)c1c(CSC(=N)N)n(C)c2cc(Br)c(OC(C)=O)cc12 the results were Fam108B inh inactive, GSTO1 counter inactive, PME-1 inh inactive, PAD4 inh 38, pPAFAH FP inh inactive and PAD4 confirm 44.
For CCCCNC(=O)Cn1c(-c2ccc(OC)cc2)noc1=O the results were Fam108B inh inactive, GSTO1 counter inactive, PME-1 inh inactive, PAD4 inh inactive and pPAFAH FP inh inactive.
`Cc1ccc2cc3c(nc2c1)OCC3` gave Fam108B inh inactive, GSTO1 counter inactive, PME-1 inh inactive, PAD4 inh inactive and pPAFAH FP inh inactive.
Screening COc1ccc2c(C)cc3n[nH]c(=S)n3c2c1 returned Fam108B inh inactive, GSTO1 counter inactive, PME-1 inh inactive, PAD4 inh 22, pPAFAH FP inh inactive and PAD4 confirm 16.
`CCN(C1CCS(=O)(=O)C1)S(=O)(=O)c1ccc2ccccc2c1` (stereo unspecified) gave Fam108B inh inactive, GSTO1 counter inactive, PME-1 inh inactive, PAD4 inh inactive and pPAFAH FP inh inactive.
Screening Cc1nnc(N/N=C/c2cc([N+](=O)[O-])c(N3CCC(C)CC3)cc2N2CCC(C)CC2)n1N returned Fam108B inh inactive, GSTO1 counter inactive, PME-1 inh inactive, PAD4 inh 44.0, pPAFAH FP inh inactive and PAD4 confirm inactive.
Screening CC(=O)N=Cc1c(C)c(C#N)c(=O)n(C)c1O returned Fam108B inh inactive, GSTO1 counter inactive, PME-1 inh inactive, PAD4 inh inactive and pPAFAH FP inh inactive.
For O=c1oc2ccccc2n1CSC1=NCCS1 the results were Fam108B inh inactive, GSTO1 counter inactive, PME-1 inh inactive, PAD4 inh 17, pPAFAH FP inh inactive and PAD4 confirm inactive.
Screening COc1ccc(NC(C)C(=O)Nc2cccc(S(=O)(=O)N3CCOCC3)c2)cc1OC (stereo unspecified) returned PAD4 inh inactive and pPAFAH FP inh inactive.
`COc1cccc(-c2nc(CC(=O)O)cs2)c1OC` gave Fam108B inh inactive, GSTO1 counter inactive, PME-1 inh inactive, PAD4 inh inactive and pPAFAH FP inh inactive.
Screening CCOC(=O)C1CCN(CC(=O)N2CCc3ccccc32)CC1 returned Fam108B inh inactive, GSTO1 counter inactive, PME-1 inh inactive, PAD4 inh 38, pPAFAH FP inh inactive and PAD4 confirm inactive.
